FPR binder: human FPR ligands by binding competition, primary screen, cell-based, FPRL1 counter-screen, flow cytometry; fMet-Leu-Phe receptor (Homo sapiens), P21462; FPR-expressing cells, fluorescent ligand binding; inhibition, % (no concentration beside the values); 24,000 compounds, 0.74% hits; AID 440, 2006;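 also: 0% = buffer wells and 100% = receptor blocker peptide wells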
VLA-4 agonist: enhancers of LDV-FITC binding to VLA-4 integrin, primary screen, Jurkat cells, flow cytometry | activation, % at 10 µM (by protocol) | 24,000 tested, under 10 active;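 active = fluorescent ligand binding to cells raised by more than 40% of the manganese-induced maximum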;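 also: 0% = ligand binding without compound and 100% = manganese-stimulated maximal binding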
FPRL1 binder: human FPRL1 ligands by binding competition, primary screen, cell-based, FPR counter-screen, flow cytometry | inhibition, % (test concentration not listed) | N-formyl peptide receptor 2 (Homo sapiens), P25090 | 24,000 compounds, 0.3% hits | FPRL1-expressing cells, fluorescent ligand binding inhibition | AID 441, 2006;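 also: 0% = buffer alone and 100% = receptor blocker peptide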
26S disassembly: inhibitors of ATP-driven 26S proteasome dissociation, primary screen, biochemical, bead-based flow cytometry, GFP-tagged proteasome | 24,000 compounds, 0.2% hits | inhibition of disassembly, % (no concentration beside the values) | anti-FLAG beads, GFP-proteasome disassembly;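 active = inhibition of disassembly above about 33%, limit read from the data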;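 also: plate controls were ATP control with full disassembly for no effect and ATP-gamma-S intact proteasomes for full effect; higher percent means more bead fluorescence retained so stronger block of disassembly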
Autofluor Jurkat: compound autofluorescence on Jurkat cells, primary screen, artefact control for VLA-4 allosteric ligand project, cell-based, flow cytometry. 24,000 compounds, 0.61% hits. active compounds read high; 1 = vehicle-only cell background. fluorescence ratio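 (tested at 10 µM compound in the well)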;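 active = fluorescence ratio above 2.44, which is 1 plus 3 SD of all ratios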;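 also: green fluorescence of cells measured with 488 nm excitation and 530 nm emission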
VLA-4 antagonist: inhibitors of LDV-FITC binding to Mn2+-activated VLA-4, primary screen, Jurkat cells; 24,000 compounds, 0.2% hits; inhibition, % at 10 µM (by protocol); AID 529, 2006; LDV-FITC binding with Mn2+, flow cytometry; 100% = Mn2+-driven binding gain fully reversed; Integrin alpha-4 (Homo sapiens), P13612;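 active = inhibition above 50%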;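 also: 0% = Mn2+ stimulated cells lacking compound and 100% = ligand binding without Mn2+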
The depositor's hits bear a star. In the library only some 1.9% were active in any assay of this set; here they are far more common. Rule as the data show it, unless noted: active = inhibition above about 30%; inconclusive = no clear call, values can overlap the other calls; inactive = below that.

SMILES | FPR binder | VLA-4 agonist | FPRL1 binder | 26S disassembly | Autofluor Jurkat | VLA-4 antagonist
CN(C)c1cc(N)c2c(n1)CCC2 (tested in a mixture with another compound) | -6 | 4 | 1 | 1 | 1.1 | -12
CC1=C(C(=O)OC(C)C)[C@]2(C(=O)N(CC(N)=O)c3ccccc32)C(C#N)=C(N)O1 | 24 | -2 | 50* | -1 | 0.95 | -4

From PubChem BioAssay
